DT40 TDP1 no CPT: qHTS for Inhibitors of human tyrosyl-DNA phosphodiesterase 1 (TDP1): qHTS in cells in absence of CPT; DT40 Tdp1-/- hTDP1 cells, no CPT, ATP luminescence, 48 h; Potency, µM (top dose mostly 46.2 µM), without a hit: top-dose activity change, negative = growth inhibition, actives largely listed as inhibitors; hit rate 15% among 420,000; further: potency means the concentration at half of the fitted maximal effect; on the % scale 0 is the no-effect control and ±100 the full control effect; nearly all actives have a fitted effect of over 55% in size
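Growth kinetics read by CellTiter-Glo luminescence after ≥48 hr at 37 °C. Cells: DT40 Tdp1-/- stably carrying human TDP1, 400 per well, compound exposure in the absence of CPT (DMSO vehicle).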
IL-1B inflam inh: inhibitors of inflammasome signaling (IL-1 beta secretion); activity change, % at 57.5 µM; AID 743279; hit rate 4.7% among 360,000; THP-1 LPS/ATP IL-1B secretion, AlphaLISA, 16 h; hits give low values; in the data active means activity change below about -50%; inconclusive means mostly about -30% to -49%; further: on the % scale 0 is the no-effect control and ±100 the full control effect
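Secreted IL-1B measured by AlphaLISA bead assay after 16 h compound exposure of THP-1 cells; compounds (final up to 57.5 uM) added 1 h before LPS (250 ng/mL) and ATP (1.25 mM) stimulation; lower signal means less secretion.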
SW480 rerep: DNA re-replication induction in SW480 cells | SW480 DNA re-replication, Hoechst DNA content imaging, 48 h | Potency, µM (series often up to 46.1 µM), inactives show at the highest dose re-replication activation, actives largely listed as activators | hit rate 1.8% among 340,000 | AID 624297; further: potency means the concentration at half of the fitted maximal effect; % of control where 0% means no effect; nearly all actives have a fitted effect of over 55% in size
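Image-based DNA-content assay: after two days of treatment, nuclei were labelled with the DNA dye Hoechst and imaged, and hits were compounds raising the count of nuclei showing high fluorescence intensity.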
MCF10A rereplic: DNA re-replication induction in MCF 10a cells; MCF 10A DNA re-replication, Hoechst nuclear intensity, 48 h; Potency, µM (top dose mostly 46.1 µM), without a hit: at the top dose activity, positive = re-replication, most hits filed as activators; hit rate 2.9% among 350,000; further: potency means the concentration at half of the fitted maximal effect; % of control where 0% means no effect; nearly all actives have a fitted effect of over 50% in size
TDP1 cell CPT: DT40-hTDP1 cell growth loss with CPT; hit rate 12% among 420,000; chicken DT40 Tdp1-/-;hTDP1 cells + 20 nM CPT, ATP luminescence, 48 h; Potency, µM (titrated, usually from 46.2 µM), for inactives: top-dose activity change, negative = growth inhibition, most hits filed as inhibitors; further: potency means the concentration at half of the fitted maximal effect; on the % scale 0 is the no-effect control and ±100 the full control effect; nearly all actives have a fitted effect of over 55% in size
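Cell growth measured by CellTiter-Glo luminescence after a minimum 48 h, 37 C compound exposure with 20 nM CPT in Tdp1-knockout DT40 cells stably expressing hTDP1, seeded 400/well; qHTS titration format.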
BCR signal inh: chronic active BCR signaling inhibition | Potency, µM (titrated, usually from 46.1 µM), without a hit: at the top dose activity change, negative = inhibition, most hits filed as inhibitors | hit rate 0.05% among 340,000 | ABC-DLBCL IkBa-CBG/CBR reporter, luminescence ratio, 4 h; active means well fitted inhibition curve with a large enough effect in the signal ratio, with a control signal flat, not every such curve was filed as active; inconclusive means small, poorly fitted or top-dose-only effect, or effect the other way, or a change in a side signal; the % refers to the signal ratio;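 further: potency means the concentration at half of the fitted maximal effect; plate controls were basal doxycycline-induced cells for no effect and cells given 10 µM MG132 for full effect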
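TMD8 ABC-DLBCL cells carrying doxycycline-inducible green luciferase fused to IkappaBalpha plus unfused red luciferase were exposed to compounds (up to 46 uM) for 4 hrs at 37C. Activity came from the overlap-corrected green/red luminescence ratio.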
* = called active by the depositor; i = inactive; ? = inconclusive; / = not tested or not shown; [ ] = dose if it differs, or a comment. Compounds with a hit are over-represented: about 19% of the library has one in this group of screens. Unless noted, the call rests on the fitted dose curve; in most records, active means well fitted curve in the direction sought with a large enough effect; inconclusive means small, poorly fitted or top-dose-only effect, or another doubt; inactive means no such curve, though single readings can be large; an effect the other way counts as inactive or inconclusive.

SMILES | DT40 TDP1 no CPT | IL-1B inflam inh | SW480 rerep | MCF10A rereplic | TDP1 cell CPT | BCR signal inh
CCCCN1CCc2c1nc1ccc(Br)cc1c2N | 23.1µM* | -96.2* | 0.7% | 5.4% | ? | ?
Cc1cc(-c2c(C)[nH]n(-c3ccc(Cl)cc3)c2=O)n[nH]1 | 13µM* | 147.8 | ? | 14.4% | 7.31µM* | -2.8%
Cc1ccc(S(=O)(=O)Nc2cc(C(=O)NCCN(C)C)ccc2N2CCCCC2)cc1 | 16.4µM* | ? | ? | ? | ? | -13.3%
COc1cc(NC(=O)CCc2c(C)noc2C)c(C(=O)O)cc1OC | -23.3% | 16.7 | / | / | 0.3% | /
N=c1c2c(ncn1Cc1ccco1)Oc1cc(O)ccc1C2c1ccccc1 (centres undefined) | ? | -62.2* | ? | 17.8% | 18.4µM* | -26.6%
CNC(=O)[C@@H]1C[C@H](Sc2nc3ccccc3[nH]2)CN1Cc1cccc(C(F)(F)F)c1 | -20.6% | / | / | / | -24.1% | /
COc1cccc(N2CCN(C(=O)c3cccn3-c3nnc(N4CCCCC4)s3)CC2)c1 | ? | / | / | / | 14.6µM* | /
O=C(CCn1c(=O)c2cccn2c2cccnc21)NCc1ccccc1Br | -17.2% | / | / | / | 5.1% | /
Cn1c(SCc2ccc(F)cc2)nc2ccc(C(=O)NCc3ccc(F)cc3)cc21 | 16.4µM* | / | / | / | 16.4µM* | /
O=C(c1ccc(Cl)c(Cl)c1)N1CCC(=O)N(C(COCc2cccc(C(F)(F)F)c2)Cc2ccccc2)CC1 (centres undefined) | ? | -86.2* | 18.4µM* | ? | ? | ?
CCCC(=O)N1CCC1(C)C(=O)Nc1ccc(OC(F)F)cc1 (centres undefined) | -24.0% | -0.5 | / | / | -0.6% | /
COCCNC(=O)C1(C)CCN(C(=O)Cc2ccc(OC)c(OC)c2)C1 (centres undefined) | -4.2% | 0.0 | / | / | -7.0% | /
CC(C)CCNC(=O)CCCCn1c(=O)[nH]c2ccsc2c1=O | -4.9% | 11.0 | -10.5% | -1.3% | -19.8% | 1.9%
CCC(=O)N1CCN(c2ccccc2NC(=O)COc2ccccc2Cl)CC1 | ? | 8.7 | 14.8% | 10.1% | 23.1µM* | ?
CCN(CC(=O)Nc1cc(Cl)ccc1C)C(=O)c1nc2nc(C)cc(C)n2n1 | -7.2% | 13.8 | 2.3% | ? | -13.4% | ?
COc1ccc(-c2cc(-c3ccc(Cl)cc3)c(C#N)c(SCC(=O)O)n2)cc1 | ? | -9.8 | -61.3% | 16.4µM* | ? | 9.5%
CC1(Cc2cccc(F)c2)C(=O)Nc2ccc(-c3cccnc3)cc21 (centres undefined) | 10.3µM* | 82.8 | / | / | 11.6µM* | /
CCOc1ccc(S(=O)(=O)NCC(c2ccco2)S(=O)(=O)c2ccc(C)cc2)cc1 (centres undefined) | ? | / | / | / | ? | 13.2%
O=C(c1ccc(CSc2nc3ccncc3n2Cc2ccccc2F)cc1)N1CCCCCC1 | 25.9µM* | / | / | / | ? | /
CCN1CCN(S(=O)(=O)c2ccc(OC)c(NC(=O)c3ccccc3F)c2)CC1 | ? | -0.9 | 7.8% | 10.9% | ? | 1.1%
CCN(CC)S(=O)(=O)c1ccc(C)c(NC(=O)CNc2cccc(S(=O)(=O)N3CCOCC3)c2)c1 | ? | ? | -527.0% | ? | -3.7% | 0.0%
CN1CCN(c2ccc(CNC(=O)c3ccc(-c4ccnn4C)c4ccoc34)cc2)CC1 | ? | 16.1 | / | / | ? | /
CC(=O)Nc1ccc(-c2csc(NC(=O)C3CC(=O)N(c4ccc5c(c4)OCCO5)C3)n2)cc1 (centres undefined) | 20.6µM* | 0.0 | -29.5% | 4.7% | 18.4µM* | 0.2%
CCC(C)NC(=O)C1CCC(CNS(=O)(=O)c2ccc3c(c2)CC(C)N3C(C)=O)CC1 (centres undefined) | -8.8% | 28.3 | ? | 1.6% | ? | -0.2%
CC(C)CCc1noc(CN2CCN(c3ccc(Cl)cn3)CC2)n1 | 1.5% | 7.2 | -0.6% | -3.8% | -14.2% | ?
SMILES | DT40 TDP1 no CPT | IL-1B inflam inh | SW480 rerep | MCF10A rereplic | TDP1 cell CPT | BCR signal inh
CCN1C(=O)CC(CC(=O)N2CCCCC2c2nccs2)(c2ccccc2C)C1=O (centres undefined) | -12.3% | / | / | / | -2.2%[9.04 µM] | /
COc1ccc(-c2c(-c3ccsc3)oc3ccc(N4CCOCC4)cc23)cc1 | 16.4µM* | -4.6 | -0.8% | ? | ? | /
COc1ccc(-n2c(/C=C/c3cccc4ccccc34)nc3ccccc3c2=O)cc1Cl | 20.6µM* | / | / | / | 20.6µM* | -14.2%
CC(=O)NC(CC(=O)NC1CCCc2ccccc21)c1ccccc1 (centres undefined) | -16.5% | -11.2 | -2.1% | -11.5% | -9.4% | -1.3%
O=C(O)c1cccc(N2C(=O)/C(=C/c3ccc(SCc4ccc(Cl)cc4)o3)SC2=S)c1 | ? | 93.0 | i[1.84 µM] | ? | 20.6µM* | 4.3%
CCCCc1nn2c(=O)cc(COC(=O)C(C)Oc3ccccc3)nc2s1 (centres undefined) | -3.7% | / | / | / | -4.4% | /
Cc1cc2c(cc1C)C(c1cccc(F)c1)CC(=O)N2 (centres undefined) | 16.4µM* | 44.3 | ? | 15.0% | ? | -14.2%
Cc1c2cnn(-c3ccccc3)c(=O)c2c(C)n1CC(=O)NCCc1ccc(Cl)cc1 | -3.7% | / | / | / | -18.1% | /
CCOc1ccc(CN(C)C(=O)CNC(=O)c2ccccc2)cc1 | 5.0% | 11.1 | -2.3% | 6.7% | -18.6% | 2.2%
O=C(c1ccco1)N1CCC[C@@]2(CCN(c3ccncc3)C2)C1 | -29.8% | / | / | / | 13.2% | /
Cc1cccc(C)c1Nc1c(-c2ccccn2)nc2c(C)cccn12 | 25.9µM* | / | / | / | 16.4µM* | /
C/C(N)=C(/C#N)C(=O)COC(=O)c1cc2c(s1)CCC(C)C2 (centres undefined) | -29.4% | 3.1 | -1.5% | -4.9% | -8.5% | -4.5%
Cc1ccc(S(=O)(=O)N2CC3(O)CN(C(=O)OC(C)C)N(C(=O)OC(C)C)CC3(OC(=O)Nc3cccs3)C2)cc1 (centres undefined) | 18.4µM* | -79.8* | / | / | ? | /
O=S(=O)(Nc1ccc(N2CCCCC2)cc1)c1ccc(F)c(F)c1 | 14.6µM* | -2.5 | 9.0% | ? | ? | 3.7%
CCC(C)C(NC)C(=O)O (centres undefined) | 10.8% | / | / | / | -4.1% | /
O=C(CCN1C(=O)/C(=C/c2ccc(Cl)cc2)SC1=S)Nc1cccc(C(=O)O)c1 | -12.5% | 10.7 | -5.5% | 12.9% | 0.8% | 0.6%

From PubChem BioAssay
